Results taken from PubChem BioAssay (Tox21).
Inconclusive results are not listed. A call without a number means that no potency is given here. Active and inactive are the calls of the source. Unless noted, the call rests on the fitted dose curve; in most records, active means well fitted curve in the direction sought with a large enough effect in the repeat runs; inconclusive means weak or mixed curves; inactive means no such curve, though single readings can be large; an effect the other way counts as inactive or inconclusive.

Tests used:
[1] = Human pregnane X receptor (PXR) small molecule agonists, qHTS cell viability counter screen (AID 1346977); further: nearly all actives have a fitted effect of over 50% in size
How it was run: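 Viability counter screen: CellTiter-Fluor signal in PXR-Luc HepG2 cells, 24hr compound exposure, 37C, 5% CO2.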

[2] = Caspase-3/7 induction in HepG2 cells by small molecules, qHTS assay (AID 1346978); further: nearly all actives have a fitted effect of over 15% in size
How it was run: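 Wild-type HepG2 cells (2,000/well) were settled 5 h at 37 C, 5% CO2, then exposed to compounds in DMSO for 17 h. Caspase-3/7 activity was read by luminescence 30 min after adding Caspase-Glo 3/7 reagent at room temperature.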

[3] = Caspase-3/7 induction in CHO-K1 cells by small molecules, qHTS cell viability counter screen (AID 1346979); further: nearly all actives have a fitted effect of over 35% in size
How it was run: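 Viability readout by fluorescence (CellTiter-Fluor) on wild-type CHO-K1 cells exposed for 16hr at 37C and 5% CO2 to compounds delivered in DMSO; reagent incubated 1hr before reading.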

[4] = Caspase-3/7 induction in CHO-K1 cells by small molecules, qHTS assay (AID 1346980); further: nearly all actives have a fitted effect of over 15% in size
How it was run: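 Wild-type cells were seeded at 1,500 per well and settled 5 hr at 37 C, 5% CO2, then exposed to DMSO-dissolved compounds for 17 hr. Caspase-Glo 3/7 reagent was added, and luminescence was read after 30min at room temperature.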

[5] = Caspase-3/7 induction in HepG2 cells by small molecules, qHTS cell viability counter screen (AID 1346981); further: series mostly up to about 92 µM; nearly all actives have a fitted effect of over 30% in size
How it was run: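 The parent HepG2 line is plated at 2,000 cells per well and rested 5 hr before compound pinning from DMSO stocks. Following a 16-hr treatment at 37 C, a fluorogenic live-cell substrate (CellTiter-Fluor) reports viability after 1 hr.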

[6] = target: Nuclear receptor subfamily 1 group I member 2 (Homo sapiens) (UniProt O75469); test: Human pregnane X receptor (PXR) small molecule agonists, qHTS assay (AID 1346982); further: nearly all actives have a fitted effect of over 35% in size; further: potency means the concentration at half of the fitted maximal effect
Nuclear receptor subfamily 1 group I member 2 (Homo sapiens), sequence (O75469 whole entry, looked up): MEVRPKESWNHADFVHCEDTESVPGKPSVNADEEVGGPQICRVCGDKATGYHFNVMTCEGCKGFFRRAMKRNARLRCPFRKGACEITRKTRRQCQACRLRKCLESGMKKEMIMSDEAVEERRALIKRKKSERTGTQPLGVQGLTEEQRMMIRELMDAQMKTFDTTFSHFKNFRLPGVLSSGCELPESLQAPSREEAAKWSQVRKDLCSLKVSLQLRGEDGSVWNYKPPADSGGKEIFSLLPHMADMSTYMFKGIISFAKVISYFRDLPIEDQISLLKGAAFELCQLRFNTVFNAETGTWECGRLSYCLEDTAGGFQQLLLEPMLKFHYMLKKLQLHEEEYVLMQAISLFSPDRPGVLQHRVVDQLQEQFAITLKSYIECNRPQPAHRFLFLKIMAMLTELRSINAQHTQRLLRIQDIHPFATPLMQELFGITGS
How it was run: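 After plating in 5% charcoal-stripped FBS and a 5 hr rest, PXR-Luc HepG2 cells received compounds in DMSO. Following 24 hr at 37 C, ONE-Glo was added and light output read.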

[7] = target: Acetylcholinesterase (Homo sapiens) (UniProt P22303); test: Acetylcholinesterase (AChE) small molecule antagonists: colormetric cell-based qHTS assay (AID 1347395; calls by dose curve; further: nearly all actives have a fitted effect of over 30% in size; further: potency means the concentration at half of the fitted maximal effect)
Acetylcholinesterase (Homo sapiens), sequence (P22303 whole entry, looked up): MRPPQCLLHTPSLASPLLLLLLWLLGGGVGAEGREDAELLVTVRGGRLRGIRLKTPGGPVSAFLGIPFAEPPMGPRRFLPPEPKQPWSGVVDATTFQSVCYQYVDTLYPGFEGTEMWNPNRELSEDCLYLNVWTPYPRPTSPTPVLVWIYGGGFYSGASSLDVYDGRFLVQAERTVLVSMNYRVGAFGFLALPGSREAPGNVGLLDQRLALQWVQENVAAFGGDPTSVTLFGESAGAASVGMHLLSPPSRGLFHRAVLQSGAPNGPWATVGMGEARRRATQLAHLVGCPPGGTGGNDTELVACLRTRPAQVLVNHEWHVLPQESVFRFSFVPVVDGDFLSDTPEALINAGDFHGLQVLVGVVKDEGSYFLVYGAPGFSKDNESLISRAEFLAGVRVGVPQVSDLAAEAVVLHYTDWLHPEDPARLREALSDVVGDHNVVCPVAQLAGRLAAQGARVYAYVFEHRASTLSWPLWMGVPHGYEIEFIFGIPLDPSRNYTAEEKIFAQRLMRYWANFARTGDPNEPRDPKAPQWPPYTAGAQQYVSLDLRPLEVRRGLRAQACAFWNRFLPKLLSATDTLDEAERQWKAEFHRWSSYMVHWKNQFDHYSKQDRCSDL
How it was run: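 Homogeneous whole-cell format. SH-SY5Y cells seeded overnight, dosed with compound (30 min, 37 C, 5% CO2), then given DTNB/acetylthiocholine cocktail for 90 min at 37 C; colorimetric signal.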

[8] = target: Acetylcholinesterase (Homo sapiens) (UniProt P22303); test: Acetylcholinesterase (AChE) small molecule antagonists: enzyme-based qHTS assay (AID 1347397; calls by dose curve; further: nearly all actives have a fitted effect of over 55% in size; further: potency means the concentration at half of the fitted maximal effect); conditions: Potency: AChE enzyme activity inhibition
How it was run: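 Compound or DMSO vehicle was pin-transferred onto recombinant human AChE (50 mU/mL as dispensed) and left 30 min at room temperature. Acetylthiocholine with DTNB then started the reaction, read colorimetrically 10 min later.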

[9] = target: Acetylcholinesterase (Homo sapiens) (UniProt P22303); test: Acetylcholinesterase (AChE) small molecule antagonists: fluorescence cell-based qHTS assay (AID 1347398; calls by dose curve; further: nearly all actives have a fitted effect of over 50% in size; further: potency means the concentration at half of the fitted maximal effect); conditions: Potency: AChE activity
How it was run: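 Using neuroblastoma SH-SY5Y cells as the enzyme source, test chemicals are preincubated 30 min at 37 C; AChE-driven acetylthiocholine cleavage is then quantified by thiocholine-dependent Thiolite Green fluorescence after 40 min at room temperature.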

[10] = target: Acetylcholinesterase (Homo sapiens) (UniProt P22303); test: Acetylcholinesterase (AChE) small molecule antagonists: enzyme-based qHTS assay with human liver microsomes (AID 1347399; calls by dose curve; further: nearly all actives have a fitted effect of over 60% in size); conditions: Potency: qHTS inhibition
How it was run: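 Recombinant human AChE (50 mU/mL in the enzyme mix) and human liver microsomes (0.25 mg/mL final) were preincubated with compound and NADPH (0.25 mg/mL final) for 30 min at 37 C. Acetylthiocholine/DTNB was then added; thiocholine was read colorimetrically after 10 min at room temperature.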

[11] = target: Cytochrome P450 2C19 (Homo sapiens) (UniProt P33261); test: Cytochrome P450 Family 2 Subfamily C Member 19 (CYP2C19) small molecule antagonists: luciferase reporter qHTS assay (AID 1671197); further: nearly all actives have a fitted effect of over 65% in size; further: potency means the concentration at half of the fitted maximal effect
Cytochrome P450 2C19 (Homo sapiens), sequence (P33261 whole entry, looked up): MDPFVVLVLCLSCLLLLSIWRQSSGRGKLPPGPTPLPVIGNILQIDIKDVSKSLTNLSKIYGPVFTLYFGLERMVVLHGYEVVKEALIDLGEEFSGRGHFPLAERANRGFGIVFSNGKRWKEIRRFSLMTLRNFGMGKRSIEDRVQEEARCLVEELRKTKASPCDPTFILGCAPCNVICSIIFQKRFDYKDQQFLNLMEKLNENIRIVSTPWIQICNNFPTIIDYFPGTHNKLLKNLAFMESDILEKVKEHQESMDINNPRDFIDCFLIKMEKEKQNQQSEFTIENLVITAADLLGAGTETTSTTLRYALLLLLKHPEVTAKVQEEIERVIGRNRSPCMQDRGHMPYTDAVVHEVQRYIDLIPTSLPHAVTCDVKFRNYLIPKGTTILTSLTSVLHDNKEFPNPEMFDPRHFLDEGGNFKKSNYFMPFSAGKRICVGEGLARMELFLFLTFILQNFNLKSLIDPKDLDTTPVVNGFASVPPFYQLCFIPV
How it was run: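 P450-Glo CYP2C19 screening system; proluciferin substrate; DMSO compound stocks; 10 min RT preincubation; NADPH regeneration, 1 h at 37C; luciferin detection reagent, 20 min RT; luminescence as RLU.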

[12] = target: Voltage-gated inwardly rectifying potassium channel KCNH2 (Homo sapiens) (UniProt Q12809); test: Human Ether-a-go-go-Related Gene (hERG) channel small molecule antagonists: fluorescence cell-based qHTS assay (AID 1671200); further: nearly all actives have a fitted effect of over 50% in size; further: potency means the concentration at half of the fitted maximal effect
Voltage-gated inwardly rectifying potassium channel KCNH2 (Homo sapiens), sequence (Q12809 whole entry, looked up): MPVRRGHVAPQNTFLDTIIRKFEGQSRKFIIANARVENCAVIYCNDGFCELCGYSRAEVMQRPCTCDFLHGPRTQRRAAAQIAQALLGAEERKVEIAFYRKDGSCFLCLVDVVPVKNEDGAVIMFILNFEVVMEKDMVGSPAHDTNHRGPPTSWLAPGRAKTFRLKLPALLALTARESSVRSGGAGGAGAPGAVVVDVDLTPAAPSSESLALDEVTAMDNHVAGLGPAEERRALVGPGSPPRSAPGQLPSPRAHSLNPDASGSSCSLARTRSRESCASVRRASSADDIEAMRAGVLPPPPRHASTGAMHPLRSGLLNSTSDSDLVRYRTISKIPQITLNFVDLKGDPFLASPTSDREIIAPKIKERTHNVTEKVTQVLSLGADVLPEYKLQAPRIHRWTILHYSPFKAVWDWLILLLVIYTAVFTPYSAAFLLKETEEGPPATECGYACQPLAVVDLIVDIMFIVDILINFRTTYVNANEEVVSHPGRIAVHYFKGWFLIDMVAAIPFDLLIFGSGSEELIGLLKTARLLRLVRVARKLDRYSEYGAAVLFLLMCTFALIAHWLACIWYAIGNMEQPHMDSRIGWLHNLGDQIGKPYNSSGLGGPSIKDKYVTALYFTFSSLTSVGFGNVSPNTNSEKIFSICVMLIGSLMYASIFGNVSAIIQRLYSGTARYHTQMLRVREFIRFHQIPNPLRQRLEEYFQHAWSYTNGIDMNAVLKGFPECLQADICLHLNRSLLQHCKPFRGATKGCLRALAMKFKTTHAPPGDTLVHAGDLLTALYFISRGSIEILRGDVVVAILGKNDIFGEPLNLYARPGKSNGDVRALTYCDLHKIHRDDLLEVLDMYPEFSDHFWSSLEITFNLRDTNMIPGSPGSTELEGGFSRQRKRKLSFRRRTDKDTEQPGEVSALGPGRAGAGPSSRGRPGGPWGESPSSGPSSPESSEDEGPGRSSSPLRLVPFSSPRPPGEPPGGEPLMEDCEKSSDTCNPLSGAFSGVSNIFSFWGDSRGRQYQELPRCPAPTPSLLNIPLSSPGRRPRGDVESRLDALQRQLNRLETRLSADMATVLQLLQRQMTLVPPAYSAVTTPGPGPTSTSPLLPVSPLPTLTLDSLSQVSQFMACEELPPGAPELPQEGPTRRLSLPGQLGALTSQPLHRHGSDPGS
How it was run: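 Thallium served as the potassium surrogate; its influx into dye-loaded U2OS cells carrying the channel was measured by fluorescence over 2 min.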

[13] = target: Cytochrome P450 2C9 (Homo sapiens) (UniProt P11712); test: Cytochrome P450 Family 2 Subfamily C Member 9 (CYP2C9) small molecule antagonists: luciferase reporter qHTS assay (AID 1671198); further: nearly all actives have a fitted effect of over 50% in size; further: potency means the concentration at half of the fitted maximal effect
Cytochrome P450 2C9 (Homo sapiens), sequence (P11712 whole entry, looked up): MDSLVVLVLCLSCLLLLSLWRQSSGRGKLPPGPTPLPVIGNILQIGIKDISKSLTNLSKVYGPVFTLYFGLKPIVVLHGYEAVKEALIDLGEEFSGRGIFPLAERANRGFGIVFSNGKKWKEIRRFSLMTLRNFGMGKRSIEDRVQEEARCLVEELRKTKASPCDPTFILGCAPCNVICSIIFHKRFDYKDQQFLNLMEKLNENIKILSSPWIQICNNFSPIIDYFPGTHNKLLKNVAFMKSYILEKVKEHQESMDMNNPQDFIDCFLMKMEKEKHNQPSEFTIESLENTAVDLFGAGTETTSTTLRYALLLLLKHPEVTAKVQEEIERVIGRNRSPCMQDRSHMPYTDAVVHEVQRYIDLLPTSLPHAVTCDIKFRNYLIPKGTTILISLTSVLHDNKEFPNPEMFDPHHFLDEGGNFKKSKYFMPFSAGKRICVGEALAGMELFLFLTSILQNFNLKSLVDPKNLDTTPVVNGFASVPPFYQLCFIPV
How it was run: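 CYP2C9 activity was measured with a P450-Glo proluciferin substrate. Enzyme–substrate mix was held with compound for 10 min at room temperature, then NADPH regeneration solution was added for 1 h at 37C. Luciferin product was read as luminescence.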

[14] = target: Cytochrome P450 3A4 (Homo sapiens) (UniProt P08684); test: Cytochrome P450 Family 3 Subfamily A Member 4 (CYP3A4) small molecule antagonists: luciferase reporter qHTS assay (AID 1671201); further: nearly all actives have a fitted effect of over 50% in size; further: potency means the concentration at half of the fitted maximal effect
Cytochrome P450 3A4 (Homo sapiens), sequence (P08684 whole entry, looked up): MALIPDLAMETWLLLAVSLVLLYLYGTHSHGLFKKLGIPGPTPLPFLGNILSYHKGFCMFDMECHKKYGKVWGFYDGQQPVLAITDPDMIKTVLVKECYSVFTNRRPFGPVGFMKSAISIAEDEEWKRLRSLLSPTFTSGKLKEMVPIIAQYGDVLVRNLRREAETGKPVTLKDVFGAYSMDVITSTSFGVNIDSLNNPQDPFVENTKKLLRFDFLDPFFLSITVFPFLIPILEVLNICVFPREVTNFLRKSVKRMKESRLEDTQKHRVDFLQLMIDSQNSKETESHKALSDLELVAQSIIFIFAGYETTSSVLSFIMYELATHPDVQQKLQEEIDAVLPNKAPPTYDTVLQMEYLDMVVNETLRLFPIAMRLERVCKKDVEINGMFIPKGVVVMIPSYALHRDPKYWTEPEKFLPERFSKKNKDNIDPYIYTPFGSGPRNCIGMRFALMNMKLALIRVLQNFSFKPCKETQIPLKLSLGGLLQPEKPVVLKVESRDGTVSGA
How it was run: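 Relative luminescence units after 20 min with luciferin detection reagent served as read-out. Beforehand, CYP3A4 turned over a proluciferin substrate for 1 h at room temperature with NADPH regeneration, following 10 min compound preincubation.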

[15] = target: Cytochrome P450 1A2 (Homo sapiens) (UniProt P05177); test: Cytochrome P450 Family 1 Subfamily A Member 2 (CYP1A2) small molecule antagonists: luciferase reporter qHTS assay (AID 1671199); further: nearly all actives have a fitted effect of over 50% in size; further: potency means the concentration at half of the fitted maximal effect
Cytochrome P450 1A2 (Homo sapiens), sequence (P05177 whole entry, looked up): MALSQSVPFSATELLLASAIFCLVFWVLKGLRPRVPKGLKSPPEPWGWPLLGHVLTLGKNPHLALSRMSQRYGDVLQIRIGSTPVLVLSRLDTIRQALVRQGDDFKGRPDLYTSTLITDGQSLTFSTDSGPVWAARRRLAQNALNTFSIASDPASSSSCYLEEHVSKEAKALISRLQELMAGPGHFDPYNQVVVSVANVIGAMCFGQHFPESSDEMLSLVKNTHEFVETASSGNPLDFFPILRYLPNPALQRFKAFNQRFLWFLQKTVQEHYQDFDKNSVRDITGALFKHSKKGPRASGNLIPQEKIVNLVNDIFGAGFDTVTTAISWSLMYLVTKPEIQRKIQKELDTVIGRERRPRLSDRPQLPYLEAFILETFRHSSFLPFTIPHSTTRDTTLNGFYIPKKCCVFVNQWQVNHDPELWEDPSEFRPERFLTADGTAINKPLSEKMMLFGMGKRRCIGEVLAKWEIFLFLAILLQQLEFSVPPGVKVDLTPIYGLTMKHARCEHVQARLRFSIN
How it was run: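 Quantitative high-throughput format using the P450-Glo CYP1A2 system. Reaction initiated by NADPH regeneration solution, 1 h at room temperature, then stopped with detection reagent; luminescence measured 20 min later.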

[16] = target: Cytochrome P450 2D6 (Homo sapiens) (UniProt P10635); test: Cytochrome P450 Family 2 Subfamily D Member 6 (CYP2D6) small molecule antagonists: luciferase reporter qHTS assay (AID 1671196); further: nearly all actives have a fitted effect of over 50% in size; further: potency means the concentration at half of the fitted maximal effect
Cytochrome P450 2D6 (Homo sapiens), sequence (P10635 whole entry, looked up): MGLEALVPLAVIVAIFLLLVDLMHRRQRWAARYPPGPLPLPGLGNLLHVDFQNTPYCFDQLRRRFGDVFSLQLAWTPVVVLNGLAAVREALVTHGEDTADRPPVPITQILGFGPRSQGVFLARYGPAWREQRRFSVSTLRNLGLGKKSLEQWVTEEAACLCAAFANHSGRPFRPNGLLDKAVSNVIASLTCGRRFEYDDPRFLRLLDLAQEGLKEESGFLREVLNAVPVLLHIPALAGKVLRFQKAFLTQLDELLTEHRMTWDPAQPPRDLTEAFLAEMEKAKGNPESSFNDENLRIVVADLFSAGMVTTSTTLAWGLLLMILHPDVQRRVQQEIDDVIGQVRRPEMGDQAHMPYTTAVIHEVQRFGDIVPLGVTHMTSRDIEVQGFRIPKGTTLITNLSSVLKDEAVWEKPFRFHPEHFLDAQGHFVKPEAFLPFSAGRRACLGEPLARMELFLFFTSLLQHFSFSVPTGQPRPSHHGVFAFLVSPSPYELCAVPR
How it was run: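 Quantitative HTS of Tox21 chemicals against CYP2D6 using a luminescent proluciferin substrate. After NADPH addition, 1 h room-temperature reaction; luminescence recorded 20 min post detection reagent.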

SMILES	Potency [1]	Potency [2]	Potency [3]	Potency [4]	Potency [5]	Potency [6]	Potency [7]	Potency [8]	Potency [9]	Potency [10]	Potency [11]	Potency [12]	Potency [13]	Potency [14]	Potency [15]	Potency [16]
CC1(C)CON(Cc2ccccc2Cl)C1=O	inactive	inactive	inactive	inactive	inactive	68.6 µM (active)	inactive	inactive	inactive	inactive	10 µM (active)	inactive	–	–	–	–
COCC(=O)N(c1c(C)cccc1C)N1CCOC1=O	inactive	inactive	inactive	inactive	inactive	inactive	inactive	inactive	inactive	–	79.6 µM (active)	–	inactive	inactive	–	–
CC1CN1P(=O)(N1CC1C)N1CC1C (stereo not given)	inactive	inactive	inactive	inactive	inactive	inactive	inactive	inactive	inactive	inactive	inactive	inactive	inactive	inactive	–	–
CNC(=O)Oc1c(C(C)(C)C)cc(C)cc1C(C)(C)C	inactive	inactive	inactive	inactive	inactive	inactive	inactive	inactive	inactive	inactive	2.83 µM (active)	inactive	6.33 µM (active)	2.83 µM (active)	–	–
CC(=O)CC(c1ccc(Cl)cc1)c1c(O)c2ccccc2oc1=O (stereo not given)	inactive	inactive	inactive	inactive	inactive	inactive	inactive	inactive	inactive	–	inactive	inactive	11.8 µM (active)	–	inactive	–
CC1CCCCC1NC(=O)Nc1ccccc1 (stereo not given)	inactive	inactive	inactive	inactive	inactive	24.3 µM (active)	inactive	inactive	inactive	inactive	11.2 µM (active)	inactive	35.6 µM (active)	11.2 µM (active)	31.7 µM (active)	–
N#CCBr	inactive	inactive	inactive	inactive	inactive	inactive	inactive	inactive	–	inactive	inactive	inactive	–	inactive	inactive	inactive
ClCC(Cl)(Cl)Cl	inactive	inactive	inactive	inactive	inactive	inactive	inactive	inactive	inactive	–	inactive	inactive	inactive	inactive	inactive	inactive
CCC(C)n1c(=O)[nH]c(C)c(Br)c1=O (stereo not given)	inactive	inactive	inactive	inactive	inactive	inactive	inactive	inactive	–	inactive	39.9 µM (active)	inactive	–	inactive	–	inactive
C(CCOCC1CO1)COCC1CO1 (stereo not given)	inactive	inactive	inactive	inactive	inactive	inactive	inactive	inactive	–	inactive	–	inactive	inactive	inactive	inactive	inactive
O=[N+]([O-])c1cccc2cccnc12	inactive	inactive	inactive	inactive	inactive	35.3 µM (active)	inactive	inactive	–	inactive	–	–	inactive	inactive	–	inactive
CCCCOC(=O)c1ccccc1N	inactive	inactive	inactive	inactive	inactive	inactive	inactive	inactive	inactive	–	28.4 µM (active)	inactive	–	inactive	8.99 µM (active)	inactive
CCSC(=O)N(CC)C1CCCCC1	inactive	inactive	inactive	inactive	inactive	inactive	inactive	inactive	inactive	–	–	inactive	–	inactive	inactive	inactive
O=C1OC(=O)C2C1C1(Cl)C(Cl)=C(Cl)C2(Cl)C1(Cl)Cl (stereo not given)	inactive	inactive	inactive	inactive	inactive	inactive	inactive	inactive	–	inactive	inactive	inactive	inactive	inactive	inactive	inactive
CC(N)=S	inactive	inactive	inactive	inactive	inactive	inactive	inactive	inactive	–	inactive	71 µM (active)	–	–	inactive	–	inactive
CNC(=O)O/N=C(\C)SC	inactive	inactive	inactive	inactive	inactive	inactive	1.59 µM (active)	2.83 µM (active)	1.26 µM (active)	–	–	inactive	inactive	inactive	–	–
CC1CCC(=O)O1 (stereo not given)	inactive	inactive	inactive	inactive	inactive	inactive	inactive	inactive	–	inactive	inactive	inactive	inactive	–	–	inactive
COC(=O)c1c(C(F)F)nc(C(F)(F)F)c(C2=NCCS2)c1CC(C)C	inactive	inactive	inactive	inactive	inactive	0.77 µM (active)	inactive	inactive	inactive	inactive	5.03 µM (active)	inactive	35.6 µM (active)	2 µM (active)	0.356 µM (active)	–

SMILES	Potency [1]	Potency [2]	Potency [3]	Potency [4]	Potency [5]	Potency [6]	Potency [7]	Potency [8]	Potency [9]	Potency [10]	Potency [11]	Potency [12]	Potency [13]	Potency [14]	Potency [15]	Potency [16]
CC(C(=O)c1ccccc1)N(C)C (stereo not given)	inactive	inactive	inactive	inactive	inactive	inactive	inactive	inactive	–	inactive	4.9 µM (active)	inactive	–	–	inactive	–
CSc1nc(N=[N+]=[N-])nc(NC(C)C)n1	inactive	inactive	inactive	inactive	inactive	61.1 µM (active)	inactive	inactive	inactive	inactive	71 µM (active)	inactive	79.6 µM (active)	–	28.3 µM (active)	–
Cc1ccccc1CO[C@@H]1C[C@@]2(C(C)C)CC[C@]1(C)O2	inactive	inactive	inactive	inactive	inactive	inactive	inactive	inactive	inactive	–	5.64 µM (active)	inactive	22.4 µM (active)	3.99 µM (active)	–	–
ClCCOCOCCCl	inactive	inactive	inactive	inactive	inactive	inactive	inactive	inactive	inactive	inactive	–	–	inactive	–	–	–
CCCCOC(=O)[C@@H](C)Oc1ccc(Oc2ccc(C#N)cc2F)cc1	inactive	inactive	inactive	inactive	inactive	inactive	inactive	inactive	inactive	inactive	19.9 µM (active)	4.34 µM (active)	7.92 µM (active)	inactive	31.5 µM (active)	–
Oc1c(Cl)cccc1Cl	inactive	inactive	inactive	inactive	inactive	inactive	inactive	inactive	–	inactive	inactive	inactive	inactive	–	–	–
CCOP(=O)(OCC)OP(=O)(OCC)OCC	inactive	inactive	inactive	inactive	inactive	inactive	inactive	inactive	inactive	inactive	–	inactive	inactive	–	inactive	–
CCCCC(=O)Cl	inactive	inactive	inactive	inactive	inactive	inactive	inactive	inactive	inactive	inactive	inactive	inactive	inactive	inactive	–	–
O=C(Cc1ccccc1)OCc1ccccc1	inactive	inactive	inactive	inactive	inactive	inactive	inactive	inactive	–	inactive	10.1 µM (active)	–	–	inactive	18 µM (active)	–
c1coc(-c2nc3ccccc3[nH]2)c1	inactive	inactive	inactive	inactive	inactive	3.44 µM (active)	inactive	inactive	inactive	inactive	28.3 µM (active)	inactive	inactive	inactive	7.96 µM (active)	–
N#Cc1ccncc1	inactive	inactive	inactive	inactive	inactive	inactive	inactive	inactive	inactive	–	inactive	inactive	inactive	inactive	inactive	inactive
Cc1cc(C)c(C(=O)P(=O)(C(=O)c2c(C)cc(C)cc2C)c2ccccc2)c(C)c1	inactive	inactive	inactive	inactive	inactive	24.3 µM (active)	inactive	inactive	inactive	inactive	35.6 µM (active)	inactive	35.6 µM (active)	25.2 µM (active)	71 µM (active)	–
NC(=S)C(N)=S	inactive	inactive	inactive	inactive	inactive	inactive	inactive	inactive	inactive	–	–	inactive	79.6 µM (active)	–	–	71 µM (active)
[As]#[In]	inactive	inactive	inactive	inactive	inactive	inactive	inactive	inactive	inactive	inactive	inactive	inactive	–	inactive	–	–
CN1C[C@@H](NS(=O)(=O)N(C)C)C[C@@H]2c3cccc4c3c(cn4C)C[C@H]21	inactive	inactive	inactive	inactive	inactive	23.7 µM (active)	inactive	inactive	–	inactive	inactive	inactive	inactive	inactive	inactive	inactive
CC(Cl)(Cl)[N+](=O)[O-]	inactive	inactive	inactive	inactive	inactive	inactive	inactive	inactive	inactive	–	inactive	inactive	inactive	inactive	inactive	inactive
ClC(Cl)(Cl)C(Cl)(Cl)Cl	inactive	inactive	inactive	inactive	inactive	inactive	inactive	inactive	inactive	inactive	inactive	inactive	inactive	inactive	inactive	–
OC(c1ccc(F)cc1)(c1cncnc1)c1ccccc1Cl (stereo not given)	inactive	inactive	inactive	inactive	inactive	30.6 µM (active)	inactive	inactive	–	–	3.99 µM (active)	inactive	20 µM (active)	0.356 µM (active)	–	–
